Assay results published in PubChem BioAssay (Tox21).
Inconclusive results are not listed. Entries that show only a call come without a potency. Calls of active or inactive are those of the source. Unless noted, the call rests on the fitted dose curve; in most records, active means well fitted curve in the direction sought with a large enough effect in the repeat runs; inconclusive means weak or mixed curves; inactive means no such curve, though single readings can be large; an effect the other way counts as inactive or inconclusive.

Legend:
[1] = biological target: Retinoic acid receptor RXR-alpha (Homo sapiens) (UniProt P19793); assay: qHTS assay to identify small molecule agonists of the RXR signaling pathway (AID 1159527; calls by dose curve; further: nearly all actives have a fitted effect of over 35% in size)
Outline: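 Cells plated at 2,000/well, rested 5 hr at 37 C, pin-dosed with DMSO compound solutions, incubated 16 hr, then loaded with B/G FRET substrate for 2 hr at RT before dual-emission fluorescence reading.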

[2] = qHTS assay to identify small molecule agonists of the RXR signaling pathway - cell viability counter screen (AID 1159529);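 further: HEK 293T cells carrying an RXR-alpha UAS beta-lactamase reporter; nearly all actives have a fitted effect of over 50% in size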
Outline: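 Steps: seed RXR-alpha-UAS-bla HEK 293T cells in assay medium containing 2% charcoal-stripped FBS; incubate 5 hr; add compounds in DMSO; incubate 16 hr at 37 C; after the bla read, add CellTiter-Glo and read luminescence at 30 min.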

[3] = qHTS assay to identify small molecule antagonists of the retinoid acid receptor (RAR) signaling pathway - cell viability counter screen (AID 1159551); further: nearly all actives have a fitted effect of over 35% in size
Outline: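 ATP-based viability, C3RL4 cells, 6 h at 37 C with 1 uM final retinol co-added after compound; luminescence read 30 min post CellTiter-Glo, RT.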

[4] = qHTS assay to identify small molecule antagonists of the retinoic acid receptor (RAR) signaling pathway (AID 1159552; further: nearly all actives have a fitted effect of over 50% in size)
Outline: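 Retinol at 1 uM final stimulated RARE-luciferase expression in C3RL4 cells exposed to test compounds for 6 hr at 37 C. Reduced luminescence, read 30 min after detection reagent, indicated pathway antagonism.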

[5] = qHTS assay to identify small molecule agonists of the retinoic acid receptor (RAR) signaling pathway (AID 1159553); conditions: C3RL4 RARE luciferase reporter, agonist, 6 h; activation: at 73.3 µM (top of the series); further: potency means the concentration at half of the fitted maximal effect
Outline: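 Quantitative high-throughput format: the Tox21 10K library was tested on C3RL4 RARE-luciferase cells for 6 hr at 37 C and 5% CO2, with luminescence measured after a 30 min room-temperature reagent step.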

[6] = qHTS assay to identify small molecule antagonists of the estrogen related receptor (ERR) signaling pathway from Tox21 library - cell viability counter screen (AID 1224834); further: nearly all actives have a fitted effect of over 30% in size; further: potency means the concentration at half of the fitted maximal effect
Outline: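 Compounds in DMSO were pinned onto ERR cells that had been incubated for 6 h, and the plates were held at 37 C for 17.5 h. CellTiter-Fluor reagent was then added and fluorescence was measured after 30 min.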

[7] = biological target: Luciferin 4-monooxygenase (Photinus pyralis) (UniProt P08659); assay: qHTS assay to identify small molecule inhibitors of firefly luciferase (AID 1224835); further: nearly all actives have a fitted effect of over 25% in size; further: potency means the concentration at half of the fitted maximal effect
Outline: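 Quantitative HTS format; KM concentrations of both substrates. Purified P. pyralis FLuc activity quantified from luminescence images.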

[8] = qHTS assay to identify small molecule agonists of the constitutive androstane receptor (CAR) signaling pathway - cell viability counter screen (AID 1224836); further: nearly all actives have a fitted effect of over 45% in size; further: potency means the concentration at half of the fitted maximal effect
Outline: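 Cells were seeded and incubated 4 hrs. Compounds were added across 15 concentrations together with PK11195 at 0.75 uM final. Plates were incubated 23 hrs at 37 C. CellTiter-Fluor was added and fluorescence measured.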

[9] = qHTS assay to identify small molecule antagonists of the constitutive androstane receptor (CAR) signaling pathway - cell viability counter screen (AID 1224837); further: nearly all actives have a fitted effect of over 45% in size; further: potency means the concentration at half of the fitted maximal effect
Outline: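 Cells are seeded, rested 4 hr at 37 C/5% CO2, dosed with compound (15-point series) and 50 nM CITCO, incubated a further 23 hr, and then CellTiter-Fluor reagent is added before fluorescence is read. The line is HepG2 with stable hCAR and CYP2B6-2.2kb.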

[10] = biological target: Nuclear receptor subfamily 1 group I member 3 (Homo sapiens) (UniProt Q14994); assay: qHTS assay to identify small molecule antagonists of the constitutive androstane receptor (CAR) signaling pathway (AID 1224838);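 further: HepG2 cells stably expressing hCAR with CYP2B6 luciferase reporter stimulated by CITCO; nearly all actives have a fitted effect of over 40% in size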; further: potency means the concentration at half of the fitted maximal effect
Outline: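 Luminescence from a CYP2B6-2.2kb promoter reporter in hCAR-expressing HepG2 cells reflects CAR signaling. Cells received compounds at 15 concentrations and 50 nM CITCO (final), then incubated 24 h at 37 C/5% CO2.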

[11] = biological target: Nuclear receptor subfamily 1 group I member 3 (Homo sapiens) (UniProt Q14994); assay: qHTS assay to identify small molecule agonists of the constitutive androstane receptor (CAR) signaling pathway (AID 1224839);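 further: HepG2 cells stably carrying human CAR and a CYP2B6 luciferase reporter; nearly all actives have a fitted effect of over 15% in size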
Outline: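 Cells were plated and incubated 4 hrs, then dosed with compounds at 15 concentrations. PK11195 was added to 0.75 uM final. After 24 hrs at 37 C, luciferase luminescence was measured.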

[12] = qHTS assay to identify small molecule antagonists of the estrogen related receptor signaling pathway with the pleiotropic PPARgamma coactivator (PGC) from Tox21 10K library - cell viability counter screen (AID 1224840; active means well fitted cell-killing curve with a large enough effect in the repeat runs, not every such curve was filed as active; further: nearly all actives have a fitted effect of over 40% in size; further: potency means the concentration at half of the fitted maximal effect)
Outline: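 Cell viability is measured by CellTiter-Fluor fluorescence in PGC/ERR cells that receive compounds after a 6-hour attachment period and are then incubated 17.5 hours at 37 C.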

[13] = qHTS assay to identify small molecule antagonists of the estrogen related receptor signaling pathway with the pleiotropic PPARgamma coactivator (PGC) from Tox21 10K library (AID 1224841; call rule not given here; further: actives are mostly falling curves and most rising ones were filed inactive; nearly all actives have a fitted effect of over 50% in size; further: potency means the concentration at half of the fitted maximal effect)
Outline: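 Cells stably carrying the PGC/ERR reporter, seeded at 2,000 per well, received pin-transferred compounds 6 h post-plating. Exposure lasted 18 h at 37 C. Signal: One-Glo luminescence.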

[14] = qHTS assay to identify small molecule agonists of the estrogen related receptor signaling pathway with the pleiotropic PPARgamma coactivator (PGC) from Tox21 10K library (AID 1224842); further: nearly all actives have a fitted effect of over 15% in size
Outline: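 PGC/ERR reporter cells (NTP line) were seeded 2,000 per well, rested 6 h at 37 C/5% CO2, then pin-dosed with compounds in DMSO for 18 h at 37 C; luciferase read by One-Glo luminescence after 30 min at room temperature.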

Sequence of Nuclear receptor subfamily 1 group I member 3 (Homo sapiens) (Q14994 whole entry, looked up): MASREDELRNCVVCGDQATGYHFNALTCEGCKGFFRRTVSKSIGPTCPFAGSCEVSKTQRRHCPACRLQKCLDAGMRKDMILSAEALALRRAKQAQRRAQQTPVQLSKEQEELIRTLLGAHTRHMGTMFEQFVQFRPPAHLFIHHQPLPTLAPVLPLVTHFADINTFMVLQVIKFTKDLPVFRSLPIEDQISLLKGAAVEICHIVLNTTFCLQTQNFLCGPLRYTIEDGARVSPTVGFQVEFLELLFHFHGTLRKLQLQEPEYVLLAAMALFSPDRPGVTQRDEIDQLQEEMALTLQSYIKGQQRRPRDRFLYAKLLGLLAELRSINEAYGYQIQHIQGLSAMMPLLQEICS
Sequence of Retinoic acid receptor RXR-alpha (Homo sapiens) (P19793 whole entry, looked up): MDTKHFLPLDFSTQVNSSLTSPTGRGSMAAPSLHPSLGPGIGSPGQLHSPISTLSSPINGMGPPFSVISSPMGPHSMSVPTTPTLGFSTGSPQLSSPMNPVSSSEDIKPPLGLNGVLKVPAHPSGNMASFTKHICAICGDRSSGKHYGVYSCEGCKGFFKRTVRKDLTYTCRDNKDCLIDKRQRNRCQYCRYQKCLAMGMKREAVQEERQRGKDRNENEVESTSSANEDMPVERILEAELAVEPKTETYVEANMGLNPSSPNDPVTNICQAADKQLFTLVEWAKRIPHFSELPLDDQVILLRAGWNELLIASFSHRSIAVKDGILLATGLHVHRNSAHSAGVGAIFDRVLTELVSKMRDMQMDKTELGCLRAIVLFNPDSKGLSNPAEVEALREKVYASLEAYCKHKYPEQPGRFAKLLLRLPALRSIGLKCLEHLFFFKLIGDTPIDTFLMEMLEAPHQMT
Sequence of Luciferin 4-monooxygenase (Photinus pyralis) (P08659 whole entry, looked up): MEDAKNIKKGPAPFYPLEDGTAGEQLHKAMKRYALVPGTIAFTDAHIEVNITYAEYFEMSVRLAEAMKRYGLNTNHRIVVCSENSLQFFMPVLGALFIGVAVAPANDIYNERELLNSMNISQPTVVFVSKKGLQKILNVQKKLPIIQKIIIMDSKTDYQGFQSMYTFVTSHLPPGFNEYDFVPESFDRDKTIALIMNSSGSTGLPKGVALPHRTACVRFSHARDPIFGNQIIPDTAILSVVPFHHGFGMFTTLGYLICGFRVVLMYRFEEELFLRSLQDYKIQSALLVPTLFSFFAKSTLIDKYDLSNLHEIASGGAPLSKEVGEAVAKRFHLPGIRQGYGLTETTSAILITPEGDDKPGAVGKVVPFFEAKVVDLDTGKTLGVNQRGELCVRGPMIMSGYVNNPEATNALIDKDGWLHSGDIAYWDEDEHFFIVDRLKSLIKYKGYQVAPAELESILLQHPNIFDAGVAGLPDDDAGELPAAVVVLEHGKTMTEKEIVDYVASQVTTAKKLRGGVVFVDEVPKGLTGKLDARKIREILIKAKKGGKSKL

SMILES	Potency [1]	Potency [2]	Potency [3]	Potency [4]	Potency [5]	Potency [6]	Potency [7]	Potency [8]	Potency [9]	Potency [10]	Potency [11]	Potency [12]	Potency [13]	Potency [14]
CC(=O)c1cc2ccccc2s1	inactive	inactive	inactive	inactive	inactive	inactive	inactive	inactive	inactive	inactive	inactive	inactive		
OC1(c2ccccc2)CCNCC1	inactive	inactive	inactive	inactive	inactive	inactive		inactive	inactive	inactive	inactive	inactive		
CC(=O)Oc1ccc([N+](=O)[O-])cc1CCl	inactive	inactive	inactive	inactive	68.6 µM (active)		inactive		30.6 µM (active)	inactive	inactive	30.6 µM (active)	inactive	inactive
CCCCCCCCN	inactive	inactive	inactive	inactive	inactive		inactive	inactive	inactive	inactive	inactive	inactive		
CC(C)Nc1cccnc1N1CCN(C(=O)c2cc3cc(NS(C)(=O)=O)ccc3[nH]2)CC1	inactive	inactive	inactive	inactive	inactive		inactive	inactive	inactive	inactive	inactive	inactive	inactive	
C[C@@H](O)[C@H]1C(=O)N2C(C(=O)O)=C([C@H]3CCCO3)S[C@H]12	inactive	inactive	inactive	inactive	inactive	inactive	inactive	inactive	inactive			inactive		
CC1(C)S[C@@H]2[C@H](NC(=O)C(c3ccccc3)S(=O)(=O)O)C(=O)N2[C@H]1C(=O)O (some centres undefined)	inactive	inactive	inactive	inactive	inactive	inactive	inactive	inactive	inactive			inactive		
CCCCCCCC/C=C\CCCCCCCCO	inactive	inactive	inactive	inactive	inactive	inactive	inactive	inactive	inactive			inactive	inactive	inactive
C=C(C)C(=O)OCCCCCCCCCCCCC	inactive	inactive	inactive	inactive	inactive		inactive		inactive	inactive	inactive	inactive		
CO/N=C(/C(=O)N[C@@H]1C(=O)N2C(C(=O)O)=C(COC(N)=O)CS[C@H]12)c1ccco1	inactive	inactive	inactive	inactive	inactive	inactive	inactive	inactive	inactive	inactive	inactive	inactive		
CC(C)C(O)(c1ccc(OC(F)(F)F)cc1)c1cncnc1 (centres undefined)	inactive	inactive	inactive	inactive	inactive	inactive			inactive	inactive	inactive	inactive		
Cc1cc(C)c(N)cc1C	inactive	inactive	inactive	inactive	inactive	inactive	inactive		inactive	inactive	inactive	inactive		
O=c1[nH]c2ccc(Cl)cc2o1	inactive	inactive	inactive	inactive	inactive	inactive	inactive	inactive	inactive			inactive	inactive	inactive
C(=C\c1ccccc1)/c1ccccc1	inactive	inactive	inactive	inactive	8.56 µM (active)		7.9 µM (active)	inactive	inactive	inactive		inactive	inactive	
O[C@@H]1CO[C@H]2[C@@H]1OC[C@@H]2O	inactive	inactive	inactive	inactive	inactive	inactive	inactive		inactive			inactive		
Oc1cc2c(cc1O)[C@H]1c3ccc(O)c(O)c3OC[C@@]1(O)C2	inactive	inactive	inactive	inactive	55.1 µM (active)	39 µM (active)	32.1 µM (active)	49.2 µM (active)		49.2 µM (active)	inactive	27.6 µM (active)	34.8 µM (active)	inactive
FC(F)(F)c1ccccc1Cl	inactive	inactive	inactive	inactive	inactive	inactive	inactive	inactive	inactive	inactive	inactive	inactive	inactive	
CC(CO)CO	inactive	inactive	inactive	inactive	inactive	inactive	inactive	inactive	inactive	inactive	inactive	inactive	inactive	inactive
CCN(CC)CCNC(=O)COc1ccc(OC)cc1	inactive	inactive	inactive	inactive	inactive	inactive		inactive	inactive	inactive	inactive	inactive		
Cc1cc(O)c(C)c(C)c1O	inactive	inactive	inactive			inactive	inactive	inactive	inactive		inactive	inactive		
C=CC(C)(CCC=C(C)C)OC(=O)CC(C)C (centres undefined)	inactive	inactive	inactive	inactive		inactive	inactive		inactive	inactive	inactive	inactive		
Cc1cc(C)cc(N)c1	inactive	inactive	inactive			inactive		inactive	inactive	inactive	inactive	inactive		
